The results in this text go back to PubChem BioAssay (NCI).

Several values for one entry are separate records, joined by “and”; a condition that tells them apart may be missing. Equal values may be shown once. About 79,000 compounds went through this panel and 15% of them were active in at least one assay; those are over-represented in the sample as a whole. Some structures have more than one record in an assay (separate samples or runs), and their calls can disagree. Activity calls are given as the source filed them. No stated cut-off is given here; in the data, active means growth inhibition above about 70%; inactive means the rest.

A short description of test [1]: NCI Yeast Anticancer Drug Screen. Data for the rad50 strain (AID 155).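 Further: 0% = growth of vehicle-only cultures of the same strain.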 To be noted: S. cerevisiae rad50 strain growth inhibition, stronger effect = higher value. A digest of the protocol:
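Vehicle-treated cultures provide the reference for the growth inhibition reported for compound-exposed, repair-deficient yeast.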

Test [2] can be described thus: NCI Yeast Anticancer Drug Screen. Data for the mec2-1 strain (AID 157). The following applies: S. cerevisiae mec2-1 strain, stronger effect = higher value. A digest of the protocol: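 Using mec2-1 yeast: add compound, measure growth, express inhibition versus vehicle-treated cultures.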
The nature of test [3]: NCI Yeast Anticancer Drug Screen. Data for the sgs1 mgt1 strain (AID 161).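 Further: 0% = growth of cultures given vehicle only.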 The following applies: S. cerevisiae sgs1 mgt1 strain, stronger effect = higher value. A digest of the protocol: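 Percent growth inhibition was derived by comparing compound-exposed mutant yeast with vehicle-exposed cultures. The strain carries alterations in DNA damage repair.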
A short description of test [4]: NCI Yeast Anticancer Drug Screen. Data for the cln2 rad14 strain (AID 165).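 Further: 0% = growth equal to vehicle treated cultures.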 To be noted: S. cerevisiae cln2 rad14 strain, stronger effect = higher value. Summed up:
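Yeast strain cln2 rad14, bearing defects in cell cycle control and DNA repair, serves as the test system; values reflect growth inhibition compared with vehicle.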

A short description of test [5]: NCI Yeast Anticancer Drug Screen. Data for the bub3 strain (AID 167). The following applies: S. cerevisiae bub3 mutant strain, stronger effect = higher value. Summed up: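 Mutant yeast screening strain plus compound; vehicle-treated cultures serve as the 0% inhibition reference.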
The nature of test [6]: NCI Yeast Anticancer Drug Screen. Data for the mlh1 rad18 strain (AID 175). To be noted: S. cerevisiae mlh1 rad18 strain growth inhibition, stronger effect = higher value. Summed up:
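Steps: expose repair-defective yeast to compound; measure growth; express inhibition against vehicle-treated controls.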

Setting [7] is: at 5.0 µM (retest, dose inferred, filed as 0.5).
Where [8] appears, read: at 50.0 µM (retest, dose inferred, filed as 5.0).

Turning to `Oc1cc2c(cc1C(c1ccc3c(c1)OCO3)N1CCN(C(c3ccc4c(c3)OCO4)c3cc4c(cc3O)OCO4)CC1)OCO2` (centres undefined), the growth inhibition was 2% (inactive) in test [1] (setting [7]); 98% (active) in test [1] (setting [8]); 81.9% (active) in test [1] (at 50.0 µM); -1% (inactive) in test [2] (setting [7]); 99% (active) in test [2] (setting [8]); 92.8% (active) in test [2] (at 50.0 µM). The growth inhibition in test [3] (setting [7]) was 8% (inactive); in test [3] (setting [8]) it was 98% (active); in test [3] (at 50.0 µM), 78.2% (active); in test [4] (setting [7]), 8% (inactive); in test [4] (setting [8]) it was 49% (inactive); in test [4] (at 50.0 µM), 24.4% (inactive). Also, the growth inhibition in test [5] (setting [7]) is 2% (inactive); in test [5] (setting [8]), -1% (inactive); in test [5] (at 50.0 µM) it was 54.2% (inactive); in test [6] (setting [7]), 3% (inactive); in test [6] (setting [8]), 94% (active); in test [6] (at 50.0 µM), 93.2% (active).
For the compound `C=CCN(CC=C)C(CC(=O)C(C)(C)C)=NCC`, the growth inhibition in test [1] (setting [7]) is 0% (inactive); in test [1] (setting [8]) it was -6% (inactive); in test [1] (at 50.0 µM), -14.9% (inactive); in test [2] (setting [7]), -7% (inactive); in test [2] (setting [8]) it was 6% (inactive); in test [2] (at 50.0 µM) it was -7.85% (inactive). Besides, the growth inhibition in test [3] (setting [7]) is 0% (inactive); in test [3] (setting [8]), -6% (inactive); in test [3] (at 50.0 µM) it was -5.85% (inactive); in test [4] (setting [7]), 1% (inactive); in test [4] (setting [8]), 1% (inactive); in test [4] (at 50.0 µM), 36% (inactive). The growth inhibition in test [5] (setting [7]) was -3% (inactive); in test [5] (setting [8]), 3% (inactive); in test [5] (at 50.0 µM), -3.75% (inactive); in test [6] (setting [7]), -11% (inactive); in test [6] (setting [8]), 1% (inactive); in test [6] (at 50.0 µM) it was -22.6% (inactive).
As for `O=C1C=CC(=CC=C2C=CN(CCCCCCCCCCCO)C=C2)C=C1`, the growth inhibition was 12% (inactive) and 36% (inactive) in test [1] (setting [7]); 93% (active) and 3% (inactive) in test [1] (setting [8]); 88.8% (active) and 49.2% (inactive) in test [1] (at 50.0 µM); 6% (inactive) and 40% (inactive) in test [2] (setting [7]); 90% (active) and -2% (inactive) in test [2] (setting [8]); 85.5% (active) and 65% (inactive) in test [2] (at 50.0 µM). The growth inhibition in test [3] (setting [7]) was -10% (inactive) and 44% (inactive); in test [3] (setting [8]), 93% (active) and 2% (inactive); in test [3] (at 50.0 µM), 87.6% (active) and 62.8% (inactive); in test [4] (setting [7]), 7% (inactive) and 18% (inactive); in test [4] (setting [8]), 91% (active) and -8% (inactive); in test [4] (at 50.0 µM), 82.7% (active) and 57.4% (inactive). The growth inhibition in test [5] (setting [7]) was -3% (inactive) and 34% (inactive); in test [5] (setting [8]) it was 98% (active) and 2% (inactive); in test [5] (at 50.0 µM) it was 83% (active) and 50.6% (inactive); in test [6] (setting [7]), 10% (inactive) and 37% (inactive); in test [6] (setting [8]) it was 80% (active) and 1% (inactive); in test [6] (at 50.0 µM), 88% (active) and 59.2% (inactive).
Turning to `O=C1C(CN2CCCCC2)CCCC1CN1CCCCC1` (centres undefined), the growth inhibition is 0% (inactive) in test [1] (setting [7]); 25% (inactive) in test [1] (setting [8]); 13.3% (inactive) and 4.85% (inactive) in test [1] (at 50.0 µM); 2% (inactive) in test [2] (setting [7]); 44% (inactive) in test [2] (setting [8]); -11.6% (inactive) and 24.8% (inactive) in test [2] (at 50.0 µM). The growth inhibition in test [3] (setting [7]) is 1% (inactive); in test [3] (setting [8]), 29% (inactive); in test [3] (at 50.0 µM), 10.4% (inactive) and 31.3% (inactive); in test [4] (setting [7]), -4% (inactive); in test [4] (setting [8]), 6% (inactive); in test [4] (at 50.0 µM), -46.1% (inactive) and 41.2% (inactive). For the same compound, the growth inhibition in test [5] (setting [7]) was -4% (inactive); in test [5] (setting [8]), 20% (inactive); in test [5] (at 50.0 µM) it was -3.9% (inactive) and 59.3% (inactive); in test [6] (setting [7]), -1% (inactive); in test [6] (setting [8]), 29% (inactive); in test [6] (at 50.0 µM), 3.2% (inactive) and 10.4% (inactive).
As for `Nc1cc(Cl)c(S(=O)(=O)O)cc1Cl`, the growth inhibition is 67% (inactive) in test [1] (setting [7]); 98% (active) in test [1] (setting [8]); -16.2% (inactive) and 35.6% (inactive) in test [1] (at 50.0 µM); 18% (inactive) in test [2] (setting [7]); 98% (active) in test [2] (setting [8]); -1.25% (inactive) and -2.55% (inactive) in test [2] (at 50.0 µM). The growth inhibition is 9% (inactive) in test [3] (setting [7]); 96% (active) in test [3] (setting [8]); -1.55% (inactive) and -2.6% (inactive) in test [3] (at 50.0 µM); -7% (inactive) in test [4] (setting [7]); 96% (active) in test [4] (setting [8]); -14% (inactive) and 39.3% (inactive) in test [4] (at 50.0 µM). Further, the growth inhibition in test [5] (setting [7]) is 12% (inactive); in test [5] (setting [8]), 98% (active); in test [5] (at 50.0 µM), -6.55% (inactive) and 1.75% (inactive); in test [6] (setting [7]), 28% (inactive); in test [6] (setting [8]), 98% (active); in test [6] (at 50.0 µM), 5.2% (inactive) and 30.6% (inactive).
Turning to `CC(=O)[C@]1(O)Cc2c(O)c3c(c(O)c2[C@@H](OC2CC(N)C(O)C(C)O2)C1)C(=O)c1c(O)cccc1C3=O` (some centres undefined), the growth inhibition is 88% (active) and 91% (active) in test [1] (setting [7]); 97% (active) and 96% (active) in test [1] (setting [8]); 91.1% (active) and 86.5% (active) in test [1] (at 50.0 µM); 81% (active) and 80% (active) in test [2] (setting [7]); 98% (active) and 97% (active) in test [2] (setting [8]); 92.5% (active) and 89% (active) in test [2] (at 50.0 µM). For the same compound, the growth inhibition in test [3] (setting [7]) was 73% (active) and 92% (active); in test [3] (setting [8]), 96% (active) and 98% (active); in test [3] (at 50.0 µM), 92.4% (active) and 88.3% (active); in test [4] (setting [7]), 57% (inactive) and 66% (inactive); in test [4] (setting [8]) it was 97% (active) and 95% (active); in test [4] (at 50.0 µM), 88.7% (active) and 89.2% (active). Moreover, the growth inhibition in test [5] (setting [7]) is 77% (active) and 86% (active); in test [5] (setting [8]), 97% (active) and 98% (active); in test [5] (at 50.0 µM), 90.8% (active) and 89% (active); in test [6] (setting [7]), 90% (active) and 87% (active); in test [6] (setting [8]) it was 97% (active) and 95% (active); in test [6] (at 50.0 µM), 90.2% (active) and 92% (active).
On to `C=CCCC(=O)O`, for which the growth inhibition in test [1] (setting [7]) was 6% (inactive); in test [1] (setting [8]), 7% (inactive); in test [1] (at 50.0 µM) it was 1.25% (inactive) and 2.45% (inactive); in test [2] (setting [7]), 7% (inactive); in test [2] (setting [8]), 2% (inactive); in test [2] (at 50.0 µM) it was -2.15% (inactive) and -0.6% (inactive). For the same compound, the growth inhibition in test [3] (setting [7]) was 5% (inactive); in test [3] (setting [8]) it was 3% (inactive); in test [3] (at 50.0 µM) it was -11.3% (inactive) and 4.3% (inactive); in test [4] (setting [7]), 4% (inactive); in test [4] (setting [8]), 4% (inactive); in test [4] (at 50.0 µM) it was 54.4% (inactive) and 5.75% (inactive). The growth inhibition in test [5] (setting [7]) is 4% (inactive); in test [5] (setting [8]), 1% (inactive); in test [5] (at 50.0 µM), 64.5% (inactive) and 9.55% (inactive); in test [6] (setting [7]) it was 0% (inactive); in test [6] (setting [8]), 2% (inactive); in test [6] (at 50.0 µM), -40.5% (inactive) and 0.95% (inactive).
Regarding `O=[N+]([O-])c1ccc2ccccc2c1O`, the growth inhibition in test [1] (setting [7]) is 2% (inactive); in test [1] (setting [8]), 94% (active); in test [1] (at 50.0 µM) it was 96.7% (active); in test [2] (setting [7]) it was 8% (inactive); in test [2] (setting [8]) it was 97% (active); in test [2] (at 50.0 µM), 97.7% (active). Also, the growth inhibition was 5% (inactive) in test [3] (setting [7]); 97% (active) in test [3] (setting [8]); 95.7% (active) in test [3] (at 50.0 µM); 3% (inactive) in test [4] (setting [7]); 98% (active) in test [4] (setting [8]); 97.4% (active) in test [4] (at 50.0 µM). For the same compound, the growth inhibition is -3% (inactive) in test [5] (setting [7]); 93% (active) in test [5] (setting [8]); 95.5% (active) in test [5] (at 50.0 µM); 3% (inactive) in test [6] (setting [7]); 97% (active) in test [6] (setting [8]); 98.5% (active) in test [6] (at 50.0 µM).
